Assay [1] in a line: qHTS profiling of the MIPE4 collection as inhibitors of Plasmodium falciparum (DD2) proliferation (Rep 2) (AID 743346; call rule not given here). The conditions noted are these: P. falciparum Dd2 in erythrocytes, SYBR Green DNA, 72 h; at 28.5 µM unless noted. The method, boiled down:
(§1)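 Erythrocytes infected with P. falciparum (0.3% parasitemia, 2.5% hematocrit) incubated with compounds 72 h at 37 C, 5% CO2. Lysis with saponin/Triton buffer containing SYBR Green I, overnight at room temperature in the dark; DNA fluorescence (485/535 nm) normalised to 0.29 uM artemisinin and DMSO.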
(qHTS replaces the single test concentration by a dilution series.)

A short description of assay [2]: qHTS profiling of the MIPE4 collection as inhibitors of Plasmodium falciparum (HB3) proliferation (AID 743347; call rule not given here;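 also: plate controls were DMSO vehicle wells for no effect and artemisinin wells for full effect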). The settings on record: P. falciparum HB3 in erythrocytes, SYBR Green DNA, 72 h; at 28.5 µM unless noted. Summed up:
as §1

Assay [3] in a line: High-throughput drug toxicity screening in the BPDCN cell line Gen2.2 (AID 1224824; call rule not given here;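 also: cells exposed to compounds for 48 h before reading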). The settings on record: Gen2.2 BPDCN cells; at 45.8 µM (top of the series) unless noted. Summed up: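 Readout is ATP luminescence from Gen2.2 cells after two days of drug exposure in serum-containing medium at 37 °C. Values express percent activity, with vehicle defining full signal and 9.2 uM bortezomib defining zero.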

Assay [4] is described as follows: High-throughput drug toxicity screening in the BPDCN cell line Cal-1 (AID 1224825; call rule not given here). The conditions noted are these: Cal-1 BPDCN cell viability, qHTS; at 45.8 µM (top of the series) unless noted. The method, boiled down: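 Exponentially growing Cal-1 cells, 500 per well in phenol red-free RPMI with 10% FBS, were exposed to compounds for 48 h at 37 °C, 5% CO2. Viability was read by CellTiter-Glo luminescence and normalised to DMSO (100%) and 9.2 uM bortezomib (0%).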

Assay [5] is described as follows: qHTS assay for measurement of the activity of small molecule inhibitors on Zika virus induced Caspase-3 activity in human iPSC derived neural progenitor cells (hNPCs) (AID 1224857). Also: % of control where 0% means no effect; nearly all actives have a fitted effect of over 65% in size. Summed up: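 Cells were plated at 350 per well and grown 16 to 20 hours. Compound pretreatment lasted one hour, after which ZIKV (2 FFU/cell) was added for 6 hours. Percent inhibition was normalized between uninfected and infected controls.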

The nature of assay [6]: qHTS assay for measurement of the activity of small molecule inhibitors on Zika virus induced Caspase-3 activity in human astrocytoma cells (AID 1224859).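 Also: plate controls were ZIKV-infected untreated cells for no effect and uninfected cells for full effect.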 The method, boiled down:
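Percent inhibition of virus-induced caspase-3/7 signal is calculated against uninfected and ZIKV-infected control cells. Cells are SNB-19, infected at 2 FFU/cell for 6 h after 1 h compound exposure.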

Assay [7] is described as follows: qHTS Screen of the MIPE 4.0 Collection Against Ewings Sarcoma (RDES) (AID 1259252). Also: nearly all actives have a fitted effect of over 35% in size. Also: potency is read from the fitted curve at half-maximal effect. Summed up: (§2)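 Here, cells in 5% FBS RPMI were exposed for two days (48 h) to compound dilutions added four hours after plating. ATP-based CellTiter-Glo luminescence measured viability, normalized to vehicle and no-cell blanks.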
Assay [8] can be described thus: qHTS Screen of the MIPE 4.0 Collection Against Ewings Sarcoma (EW8) (AID 1259255). Also: nearly all actives have a fitted effect of over 35% in size. Also: potency is read from the fitted curve at half-maximal effect.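 As to viability: 100% = DMSO-treated cells and 0% = medium-only wells without cells.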 The method, boiled down: as §2
The nature of assay [9]: qHTS Screen of the MIPE 4.0 Collection Against Ewings Sarcoma (TC32) (AID 1259256). Also: nearly all actives have a fitted effect of over 45% in size. Also: potency is read from the fitted curve at half-maximal effect. The method, boiled down: as §2
The nature of assay [10]: qHTS Screen of the MIPE 4.0 Collection Against Ewings Sarcoma (TC71) (AID 1259253). Also: nearly all actives have a fitted effect of over 40% in size. Also: potency is read from the fitted curve at half-maximal effect. The method, boiled down:
as §2

Molecules are shown by their SMILES. Inconclusive results are not listed. Active and inactive are the calls of the source. Unless noted, calls follow the shape of the dose curve; as a rule, active = well fitted inhibition curve with a large enough effect; inconclusive = small, poorly fitted or top-dose-only effect; inactive = no such curve, though single readings can be large or run the other way.

In the case of `c1cc(N[C@@H]2CCNC2)nc(-c2cnc3ccc(-c4cn[nH]c4)cn23)c1`, the parasite growth, % of control (lower = inhibition) in assay [1] came out at 9.64%. The growth, % of control in assay [2] came out at 3.77%. In addition, the cell viability, % of control (lower = more cytotoxic) in [3] was found to be 3.68%. Besides, the viability (% of control) in assay [4] came to 3.36%. The Potency entry in assay [5] and in assay [6] was “inactive” throughout. The Potency in assay [7] is 16.6 µM (active); in assay [8], 16.6 µM (active); in assay [9], 23.5 µM (active).
On to `COc1ccc2cc([S+]([O-])Cc3ncc(C)c(OC)c3C)nc2c1`, for which, in assay [1], the parasite growth, % of control (lower = inhibition) was 61.5%. The compound further gave a growth, % of control in assay [2] of 41.2%. Also, the cell viability, % of control (lower = more cytotoxic) in [3] came out at 70.5%. In addition, the viability (% of control) in [4] was found to be 107%. The Potency entry in assay [5], in assay [6], in [7], in assay [8] and in assay [9] was “inactive” each time.
For the compound `Cn1cnc(=N)c2[nH]cnc21`, in [1], the parasite growth, % of control (lower = inhibition) is 7.19%. In addition, the growth, % of control in assay [2] stood at 3.51%. Besides, the cell viability, % of control (lower = more cytotoxic) in [3] was 128%. For the same compound, the viability (% of control) in assay [4] came to 8.73%. Moreover, the Potency entry in assay [5] and in assay [6] was “inactive” each time. For the same compound, the Potency was 0.235 µM (active) in assay [10], 0.209 µM (active) in [8] and 0.132 µM (active) in assay [9].
Consider `c1coc(CNc2ncnc3nc[nH]c23)c1`, for which the cell viability, % of control (lower = more cytotoxic) in assay [3] is 90.9%. Further, the viability (% of control) in assay [4] was found to be 102%. Moreover, the Potency entry in [5], in [6], in assay [10], in assay [8] and in [9] was “inactive” each time.
Consider `O=C(NNC(=O)c1ccc(CNS(=O)(=O)c2ccc(F)c(Cl)c2)cc1)c1ccccc1`, for which the parasite growth, % of control (lower = inhibition) in assay [1] was found to be 100%. In assay [2], this compound registered a growth, % of control of 588%. Besides, in [3], the cell viability, % of control (lower = more cytotoxic) stood at 143%. Besides, the viability (% of control) in assay [4] amounted to 116%. Moreover, the Potency result in assay [5], in assay [6], in [10], in assay [8] and in assay [9] was “inactive” each time.
In the case of `COc1cc(O)c2c(c1)C1OC1C[C@H](O)[C@H](O)C(=O)C=CC[C@H](C)OC2=O` (stereo partly drawn), in assay [1], the parasite growth, % of control (lower = inhibition) was 6.84%. The same compound showed a growth, % of control in [2] of 2.42%. The cell viability, % of control (lower = more cytotoxic) in assay [3] worked out at 3.33%. The viability (% of control) in assay [4] amounted to 5.65%. Besides, the Potency entry in assay [5] and in assay [6] was “inactive” in each case. For the same compound, the Potency in assay [10] was 11.8 µM (active); in assay [8], 7.43 µM (active); in assay [9] it was 7.43 µM (active).
`COc1cccc2c1C(=O)c1c(O)c3c(c(O)c1C2=O)C[C@@](O)(C(=O)CO)C[C@@H]3O[C@H]1C[C@H](N)[C@H](OC2CCCCO2)[C@H](C)O1` (stereo partly drawn) displayed a parasite growth, % of control (lower = inhibition) in assay [1] of 7.8%. In addition, the growth, % of control in assay [2] stood at 3.44%. In [3], the cell viability, % of control (lower = more cytotoxic) was 5.53%. For the same compound, the viability (% of control) in assay [4] was 1.87%. For the same compound, the Potency entry in [5] and in assay [6] was “inactive” each time. Further, the Potency is 0.662 µM (active) in assay [10], 0.166 µM (active) in assay [8] and 0.0037 µM (active) in assay [9].
For the compound `O=c1c(O)c(-c2ccc(O)c(O)c2)oc2cc(O)ccc12`, in [1], the parasite growth, % of control (lower = inhibition) amounted to 14.7%. Besides, the growth, % of control in assay [2] was determined as 8.07%. Moreover, the cell viability, % of control (lower = more cytotoxic) in [3] came to 9.57%. Besides, the viability (% of control) in assay [4] was 2.16%. Further, the Potency entry in assay [5] and in assay [6] was “inactive” each time. In addition, the Potency was 18.7 µM (active) in assay [10], 16.6 µM (active) in assay [8] and 20.9 µM (active) in [9].
In turn, `CC(C)NC[C@@H](C(=O)N1CCN(c2ncnc3c2[C@H](C)C[C@H]3O)CC1)c1ccc(Cl)cc1` gave a parasite growth, % of control (lower = inhibition) in assay [1] of 5.81%. The growth, % of control in assay [2] stood at 2.94%. Also, the cell viability, % of control (lower = more cytotoxic) in [3] was 1.71%. Further, the Potency entry in [5] and in [6] was “inactive” throughout. The Potency in [7] is 4.69 µM (active); in assay [10] it was 11.8 µM (active); in [8] it was 1.66 µM (active); in assay [9] it was 2.64 µM (active).
In assay [1], `COc1ccc(C=Cc2cc(OC)c(OC)c(OC)c2)cc1NC(=O)[C@H](N)CO` had a parasite growth, % of control (lower = inhibition) of 79.9%. In [2], this compound returned a growth, % of control of 85.5%. In addition, in assay [3], the cell viability, % of control (lower = more cytotoxic) amounted to 6.82%. The Potency entry in assay [5], in assay [6] and in assay [9] was “inactive” throughout. The Potency was 0.0023 µM (active) in assay [7], 0.0033 µM (active) in assay [10] and 0.0042 µM (active) in [8].

The values above are taken from PubChem BioAssay (NCATS).
